Bioassay records from PubChem BioAssay.
GLP1R inv ag = GLP-1 receptor (human) inverse agonism | P43220 | HEK293 GLP-1R CRE-luciferase, luminescence, 24 h; GLP-1R form is constitutively active | Potency, µM (series often up to 38.3 µM), for inactives: at the top dose activity change, negative = inhibition, usual class: inhibitors | actives 1.6% (n = 410,000) | AID 624417; further: on the % scale 0 is the no-effect control and ±100 the full control effect; nearly all actives have a fitted effect of over 55% in size
Target sequence (P43220 whole entry, looked up): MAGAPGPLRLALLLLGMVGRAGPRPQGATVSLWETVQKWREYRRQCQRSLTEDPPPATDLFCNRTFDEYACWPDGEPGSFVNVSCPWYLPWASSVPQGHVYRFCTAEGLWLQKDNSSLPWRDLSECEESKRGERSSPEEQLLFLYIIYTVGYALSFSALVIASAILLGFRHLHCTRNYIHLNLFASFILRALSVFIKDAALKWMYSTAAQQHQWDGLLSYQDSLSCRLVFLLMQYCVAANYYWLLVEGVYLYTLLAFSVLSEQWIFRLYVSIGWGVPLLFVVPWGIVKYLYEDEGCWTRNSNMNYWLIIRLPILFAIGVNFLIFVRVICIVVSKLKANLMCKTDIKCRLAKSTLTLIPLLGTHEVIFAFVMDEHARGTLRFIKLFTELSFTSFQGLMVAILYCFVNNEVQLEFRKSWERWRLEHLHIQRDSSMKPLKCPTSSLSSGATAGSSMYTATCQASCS
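Stable HEK293 clone (constitutively active GLP-1R + cAMP-response luciferase); 200 cells/uL plated, 12 h pre-culture, compound 24 hr, 37 deg C/5% CO2; detection reagent 12 min RT; luminescence.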
BRCA1 expr act = activators of BRCA1 expression; AID 624202; Potency, µM (top dose mostly 46.1 µM), for the others: at the highest dose activation, hits mostly activators; MCF7-BRCA1-FFLuc reporter, luminescence, 48 h; response scale: scaled: vehicle 0%, 10 µM genistein 100%; actives 1.1% (n = 380,000); further: nearly all actives have a fitted effect of over 80% in size
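48 h compound treatment of MCF7-BRCA1-FFLuc cells (phenol-red free MEM, 37 °C), then 15 min with luciferase substrate and luminescence imaging.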
HEK293 tox = cytotoxicity in counter-screen for GLP-1R inverse agonists | HEK293 cAMP-luciferase reporter cells, luminescence, 24 h | Potency, µM (top dose mostly 38.3 µM), for inactives: at the highest dose activity change, negative = inhibition, usual class: inhibitors | actives 0.13% (n = 410,000) | AID 624418;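 further: loss of luciferase light is scored as toxicity; on the % scale 0 is the no-effect control and ±100 the full control effect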
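MLSMR compounds, 24 hr on cells at 37 deg C/5% CO2; luminescence after luciferase reagent (12 min RT). Inhibition counted as the undesired cytotoxic outcome.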
GLP1R ag = activates the human GLP-1 receptor; P43220; HEK293 GLP-1R CRE-luciferase, luminescence, 4-6 h; cells express a hypersensitive GLP-1R form; Potency, µM (series often up to 45.6 µM), inactives show at the top dose activation, most hits filed as activators; actives 0.007% (n = 380,000); further: % of control where 0% means no effect
Integrin act MD = activators of alpha7 integrin expression for muscular dystrophy. alpha7betagal myoblasts, beta-gal FDG fluorescence, 48 h. Potency, µM (series often up to 38.3 µM), inactives show top-dose activation, usual class: activators. actives 0.064% (n = 350,000). AID 624291;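 further: 100% = response of the positive control SU9516; nearly all actives have a fitted effect of over 60% in size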
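Alpha7betagal+/- myoblasts (passage 13) were plated 16-24 hr, then exposed to compounds (1:260 dilution of DMSO stock) for 48 hours at 37C. After MPER lysis, β-galactosidase reporter activity was read as FDG fluorescence (ex 480/em 540) after 30 minutes.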
* marks the source's active call; other numbers are inactive results; ? = inconclusive; . = no result given; [ ] = dose if it differs, or a comment. Rows were chosen to be rich in hits. Some 2.7% of all compounds tested hit in one or more screens of this group. The call rests on the fitted dose curve; in most records, active means well fitted curve in the direction sought with a large enough effect; inconclusive means small, poorly fitted or top-dose-only effect, or another doubt; inactive means no such curve, though single readings can be large; an effect the other way counts as inactive or inconclusive. Potency means the concentration at half of the fitted maximal effect.

SMILES	GLP1R inv ag	BRCA1 expr act	HEK293 tox	GLP1R ag	Integrin act MD
CCn1c(=O)cc(SCC(=O)NCCc2cccc(C)c2)c2ccccc21	-14%	.	0%	.	.
C/C(=N\NC(=O)c1ccco1)c1ccc(-c2ccccc2)cc1	2%	8.9µM*	3%	10%	9%
Cn1c(CO)cnc1SCC(=O)c1ccc(Cl)cc1	7.1µM*	21%	-28%	-5%	7%
O=C(Nc1nc2ccccc2s1)c1c(F)cccc1Cl	-24%	10µM*	-2%	-7%	13%
COc1ccc2cnn(-c3ccc(C)cc3)c(=O)c2c1OC	12%	4.5µM*	-9%	12%	-18%
Cc1ccc(-n2nc(C(=O)N3CCN(c4cc(Cl)ccc4C)CC3)c(=O)n(C)c2=O)cc1	11%	.	2%	.	.
CC(C)(C)OC(=O)N(CCc1ccccc1)Cc1ccccc1OCc1cccc(NC(=O)C2CCC2)c1	8.9µM*	-19%	-5%	1%	13%
CS(=O)(=O)N(Cc1ccc(C(=O)NC2CCCC2)cc1)c1ccccc1	-12%	-9%	5%	-6%	10µM*
Cc1ccccc1CN1CCN(S(C)(=O)=O)CC1	5%	-1%	6%	1%	-11%
Cc1c(N)ccc(-n2nc3ccccc3n2)c1C	13%	11µM*	0%	9%	-5%
CCN(CC)C(=S)NC(=O)c1cccnc1	13%	-5%	?	5%	3%
COc1ccc(-c2cn3c(n2)sc2cc(C(=O)NCCc4ccccc4)ccc23)cc1	11%	.	1%	.	.
CCNC(=S)Nc1scc(-c2ccccc2)c1C(=O)OCC	?	-26%	10µM*	0%	16%
Cc1ccc(/C=N/NC(=O)CSc2nc3ccccc3n2Cc2ccccc2)o1	5%	-5%	-12%	16%	-11%
CCN(CC)CCNC(=O)c1c(O)c2cccc3c2n(c1=O)CCC3	4.5µM*	-65%	?	0%	-30%
CCC(C)n1c(SCC(=O)Nc2cc(C(C)(C)C)nn2-c2ccccc2)nc2ccccc2c1=O (stereo not given)	11µM*	-33%	0%	12%	-36%
O=C1C(Cc2ccccc2)Nc2ncnc(N3CCCCC3)c2N1Cc1ccc(Cl)cc1 (stereo not given)	13µM*	-14%	0%	4%	10%
O=[N+]([O-])c1cccc(S(=O)(=O)N2CCN(S(=O)(=O)N3CCOCC3)CC2)c1	2%	3%	-5%	4%	10µM*
COc1cccc(C(=O)Nc2nc(-c3nnn(-c4ccccc4C(F)(F)F)c3C)ns2)c1	5.6µM*	0%	0%	.	.
COc1cc(NC(=O)COCc2cc(-c3ccc4c(c3)OCO4)on2)cc(OC)c1	2%	.	3%	.	.
COc1ccc(CN(C)c2ccc(-c3nc(-c4ccc(OC)c(OC)c4)no3)cc2[N+](=O)[O-])cc1	18%	1%	-3%	.	.
COc1ccc2oc(C(=O)OCC(=O)N(Cc3ccccc3)C(C)C)c(C)c2c1	11µM*	-24%	3%	15%	22%
Oc1c(Br)cc(/C=N/Nc2nncc3ccccc23)cc1Br	29%	8.9µM*	-8%	21%	-25%
Nc1nc(N)c(S(=O)(=O)c2ccccc2)c(Nc2ccccc2)n1	11%	-8%	5%	8%	.
CCOC(=O)c1[nH]c2ccccc2c1NC(=O)c1cc(OCC)c(OCC)c(OCC)c1	-8%	-11%	-2%	0%	.
SMILES	GLP1R inv ag	BRCA1 expr act	HEK293 tox	GLP1R ag	Integrin act MD
CC(Nc1ccc(Br)cc1)C(=O)N/N=C/c1ccccc1OCc1ccccc1 (stereo not given)	?	-1%	-16%	6%	16%
CC(=O)Nc1cccc(NC(=O)c2ccc(COc3ccccc3)cc2)c1	11%	2.2µM*	-2%	22%	-20%
O=C1c2ccsc2SCCN1Cc1c(Cl)cccc1Cl	2.5µM*	0%	-11%	-24%	?
O=c1c2sc3ccccc3c2n(Cc2cccc(C(F)(F)F)c2)c(=O)n1Cc1ccc(F)cc1	-6%	0%	2%	1%	.
CC(C)NC(=O)c1ccc(CSCc2ccccc2Cl)o1	8.9µM*	7%	-20%	12%	-38%
O=[N+]([O-])c1ccc(N=Nc2ncc[nH]2)cc1	?	-89%	5.6µM*	-2%	21%
CC1(C)CC(NS(=O)(=O)c2ccc(C(C)(C)C)cc2)CC(C)(C)N1	3.5µM*	-20%	-14%	3%	-2%
CN(CC(=O)Nc1cccc(F)c1)C(=O)c1ccc(C(=O)c2ccccc2)cc1	?	-52%	-12%	5%	-16%
O=C(CSc1nc2ccccc2[nH]1)Nc1ccc2c(c1)OCCO2	-8%	10µM*	-13%	4%	-16%
CCc1cccc(-n2nnc(-c3nsc(NC(=O)c4cccc(OC)c4)n3)c2C)c1	?	-21%	-15%	.	.
CCC(C)(C)c1ccc(Oc2cccc(C(=O)O)c2)cc1	25%	160%	-14%	1%	6%
COc1ccccc1CNS(=O)(=O)c1ccc(Cl)s1	-24%	-3%	1%	9%	6.3µM*
COc1ccc(OCCCCn2c(C3CC(=O)N(c4cccc(Cl)c4)C3)nc3ccccc32)cc1 (stereo not given)	10µM*	.	1%	.	.
CCCCCCC[C@@H](C/C=C/CCC(=O)N(C)C/C(=C/Cl)C/C(=C\C(=O)N1CC(OC)=CC1=O)OC)OC	-27%	-54%	2%	-3%	?
COc1cccc2cc(-c3nc4sc5c(c4c(=O)[nH]3)CCC(C(C)(C)C)C5)c(=O)oc12 (stereo not given)	0%	.	3%	.	.
COC(=O)c1cc(Cl)c(NC(=O)C(C)C)cc1OC	14%	-9%	6%	6%	5%
COc1cc(OC)c(OC)cc1/C=C/c1ccc2ccccc2n1	.	-16%	.	.	.
CCOC(=O)c1oc2ccc(CNC3CCCCC3)c(Cl)c2c1C	?	-10%	-27%	17%	-58%
COC(=O)c1cc2sccc2n1Cc1c(C)cc(C)cc1C	1%	.	5%	.	.
COc1ccccc1N1CCN(S(=O)(=O)c2c(C)sc3ncn(CC(=O)Nc4ccccc4F)c(=O)c23)CC1	-5%	.	2%	.	.
O=C(Cc1ccccc1)Nc1nc2ccccc2s1	?	10µM*	-3%	21%	18%
